The subject of assay [1] is Zika virus NS2B-NS3 protease (linked construct). Briefly: Primary screen NINDS Rhodamine qHTS for Zika virus inhibitors (AID 1347160). Also: nearly all actives have a fitted effect of over 55% in size. Also: potency is read from the fitted curve at half-maximal effect. As to activity change, negative = inhibition: % is scaled to controls: 0 for no effect and ±100 for the full control effect. In a few lines:
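Each compound, titrated, sat 15 min with 25 nM linked protease before 1.5 microM Rhodamine110 substrate went in. Fluorescence gain over the next 15 min, in pH 8.0 Tris with Tween 20, gave Hill-fitted curves.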
In general terms: qHTS replaces the single test concentration by a dilution series.

The target in assay [2] is Calcium and integrin-binding protein 1 (Homo sapiens) (UniProt Q99828). The assay can be described thus: Primary qHTS for Identification of Calcium Integrin Binding Protein 1 (CIB1) Competitor (AID 1508620).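 Also: GST tagged CIB1 binding a fluorescein labelled alphaIIb integrin peptide tracer; top concentration of the series differs between compounds; % is scaled to controls: 0 for no effect and ±100 for the full control effect.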 Put shortly: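 CIB1-GST (1 uM final) and compound incubated 15 min at room temperature before adding FITC-alphaIIb peptide tracer (100 nM final). Competition for binding read by fluorescence polarization (ex 480, em 540) after another 15 min at room temperature.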

A short description of assay [3]: Primary qHTS for inhibitors of nuclear receptor binding SET domain protein 2 (NSD2) in an isogenic RCH-ACV NSD2 p.E1099K mutant (9B) (AID 1645876). Also: nearly all actives have a fitted effect of over 70% in size. Also: potency is read from the fitted curve at half-maximal effect.
A short description of assay [4]: Primary qHTS for inhibitors of nuclear receptor binding SET domain protein 2 (NSD2) in an RCH-ACV wild type WT cells (2C) (AID 1645877). Also: nearly all actives have a fitted effect of over 70% in size. Also: potency is read from the fitted curve at half-maximal effect.
Assay [5] concerns the target Glutathione peroxidase 1 (Homo sapiens) (UniProt P07203). Briefly: Primary qHTS Assay for Inhibitors of Recombinant Selenoprotein Glutathione Peroxidase 1 (GPX1) (AID 1845191). Also: nearly all actives have a fitted effect of over 65% in size. Put shortly: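 NADPH consumption tracked by fluorescence at 340/450 nm between t=0 and t=15 min, room temperature. Final mix: 10 nM GPX1, 100 nM glutathione reductase, 1 mM GSH, 0.5 mM NADPH, 0.5 mM cumene hydroperoxide, 0.01% BSA; 30 min compound–enzyme preincubation.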

Assay [6] deals with Phospholipid hydroperoxide glutathione peroxidase GPX4 (Homo sapiens) (UniProt P36969). Briefly: Primary qHTS Assay for Inhibitors of Recombinant Selenoprotein Glutathione Peroxidase 4 (GPX4) (AID 1845192). Also: % is scaled to controls: 0 for no effect and ±100 for the full control effect; nearly all actives have a fitted effect of over 65% in size. To be noted: outcome: dose series up to 50 µM unless noted. In a few lines:
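NADPH consumption followed by fluorescence at 340/450 nm, t=0 and after 15 min at room temperature. Reaction started with cumene hydroperoxide (0.5 mM final) after 30 min compound–GPX4 preincubation; final 200 nM GPX4, 100 nM GR, 1 mM GSH, 0.5 mM NADPH.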

Assay [7] addresses Luciferin 4-monooxygenase (Photinus pyralis) (UniProt P08659). The assay can be described thus: Primary firefly luciferase (FLuc) qHTS assay for identification of artifact compounds. (AID 1845220). Also: nearly all actives have a fitted effect of over 60% in size.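 As to activity change, negative = inhibition: plate controls were DMSO vehicle for no effect and no enzyme for full effect.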 Put shortly: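 FLuc 10 nM; luciferin 10 uM; ATP 10 uM; Tris-acetate pH 7.6, Mg-acetate 10 mM; 15 min RT preincubation; 5 min reaction; luminescence.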
A short description of assay [8]: Primary fluorescence-based thiol-reactive (MSTI) qHTS assay for identification of artifact compounds. (AID 1845221). Also: nearly all actives have a fitted effect of over 65% in size. Also: potency is read from the fitted curve at half-maximal effect.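 As to activity change, negative = thiol reactive: thiol-reactive compounds lower the probe fluorescence signal.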 Put shortly: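 First, 4 uM MSTI in 2% DMSO/PBS pH 7.4 was dispensed; next, compounds were added; then plates sat 1 h at room temperature without light. Finally, emission at 598 nm was recorded.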
Assay [9] has as its system Nanoluciferase (engineered Oplophorus gracilirostris luciferase). The assay can be described thus: Primary Nanoluciferase (NLuc) qHTS assay for identification of artifact compounds. (AID 1845222).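 Also: NLuc secreted into diluted conditioned medium of S16 cells; 0% = DMSO and -100% = no enzyme.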 Put shortly: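 NLuc from S16 cell medium (1:55) plus test compounds, 15 min, room temperature. Luminescence after Nano-Glo (1:100) addition, 5 min.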
Assay [10] deals with C33A. Briefly: Primary qHTS to identify gynecologic anti-cancer compounds using libraries of approved drugs and bioactive compounds (AID 1345084). Also: % is scaled to controls: 0 for no effect and ±100 for the full control effect; nearly all actives have a fitted effect of over 55% in size. To be noted: Gynecologic cancer cell panel viability, ATPlite luminescence, 48 h; series mostly up to 57.5 µM. In a few lines:
(§1)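 48 h compound exposure at 37 C, 5% CO2; five-point qHTS. ATPlite luminescence readout of cell ATP.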

For assay [11], the system named is Es-2. The assay is described as above. To be noted: Gynecologic cancer cell panel viability, ATPlite luminescence, 48 h; series mostly up to 57.5 µM. In a few lines: as §1
A general note: Cellular ATP, detected with luciferase, serves as a proxy for viable cell number.

For assay [12], the system named is HeLa. The assay is described as above. To be noted: Gynecologic cancer cell panel viability, ATPlite luminescence, 48 h; series mostly up to 57.5 µM. Put shortly:
as §1

Assay [13] has as its system JEG-3. The description is as above. To be noted: Gynecologic cancer cell panel viability, ATPlite luminescence, 48 h; series mostly up to 57.5 µM. In a few lines:
as §1

For assay [14], the system named is OV90. The assay is described as above. To be noted: Gynecologic cancer cell panel viability, ATPlite luminescence, 48 h; series mostly up to 57.5 µM. In a few lines: as §1
Assay [15] can be described thus: Primary redox qHTS assay for identification of artifact compounds. (AID 1845223).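 Also: 0% = DMSO and 100% = reference compound.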 In a few lines:
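Redox-cycling detection via DTT (250 uM final) oxidation coupled to Amplex Red (25 uM)/HRP (250 mU/mL) in HBSS. 15 min preincubation plus 30 min after DTT, room temperature. Ex/Em 525/598 nm; 4-parameter Hill fit against DMSO and 10 uM DA3003.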

Assay [16] relates to CASKI. Briefly: Primary qHTS to identify gynecologic anti-cancer compounds using libraries of approved drugs and bioactive compounds (AID 1345084). Also: % is scaled to controls: 0 for no effect and ±100 for the full control effect; nearly all actives have a fitted effect of over 55% in size. To be noted: Gynecologic cancer cell panel viability, ATPlite luminescence, 48 h; series mostly up to 57.5 µM. In a few lines:
as §1

Assay [17] deals with Hek293T. The assay is described as above. To be noted: Gynecologic cancer cell panel viability, ATPlite luminescence, 48 h, control line for the selectivity index; series mostly up to 57.5 µM. Put shortly: as §1
The subject of assay [18] is PA-1. The description is as above. To be noted: Gynecologic cancer cell panel viability, ATPlite luminescence, 48 h; series mostly up to 57.5 µM. In a few lines: as §1
For assay [19], the system named is Tov-21-G. The description is as above. To be noted: Gynecologic cancer cell panel viability, ATPlite luminescence, 48 h; series mostly up to 57.5 µM. In a few lines:
as §1

Assay [20] relates to Tov112D. Described as above. To be noted: Gynecologic cancer cell panel viability, ATPlite luminescence, 48 h; series mostly up to 57.5 µM. In a few lines:
as §1

Unmarked numbers belong to inactive results. Records with an inconclusive call do not appear. The source made the active and inactive calls. Calls follow the shape of the dose curve; as a rule, active = well fitted curve in the direction sought with a large enough effect; inconclusive = small, poorly fitted or top-dose-only effect, or another doubt; inactive = no such curve, though single readings can be large; an effect the other way counts as inactive or inconclusive.

The results in this text go back to PubChem BioAssay (NCATS).

Chain of Glutathione peroxidase 1 (Homo sapiens) (P07203 whole entry, looked up): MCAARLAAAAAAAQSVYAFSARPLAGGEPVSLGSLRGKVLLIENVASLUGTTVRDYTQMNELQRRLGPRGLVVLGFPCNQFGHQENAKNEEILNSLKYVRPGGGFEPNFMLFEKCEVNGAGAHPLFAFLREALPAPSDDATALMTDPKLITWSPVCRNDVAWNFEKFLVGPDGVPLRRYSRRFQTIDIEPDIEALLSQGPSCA
Chain of Calcium and integrin-binding protein 1 (Homo sapiens) (Q99828 whole entry, looked up): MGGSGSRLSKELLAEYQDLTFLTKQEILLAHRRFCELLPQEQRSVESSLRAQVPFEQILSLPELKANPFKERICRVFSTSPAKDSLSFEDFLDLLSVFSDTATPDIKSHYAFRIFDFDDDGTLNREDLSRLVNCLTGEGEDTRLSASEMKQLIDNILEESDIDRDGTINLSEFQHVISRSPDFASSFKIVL
Chain of Phospholipid hydroperoxide glutathione peroxidase GPX4 (Homo sapiens) (P36969 whole entry, looked up): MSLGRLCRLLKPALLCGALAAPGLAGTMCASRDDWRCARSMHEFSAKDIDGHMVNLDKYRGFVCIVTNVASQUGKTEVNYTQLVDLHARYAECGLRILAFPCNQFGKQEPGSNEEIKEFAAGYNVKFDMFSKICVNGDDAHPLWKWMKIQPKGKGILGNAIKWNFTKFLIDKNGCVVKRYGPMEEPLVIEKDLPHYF

With `C=C1C(=O)O[C@@H]2CC(C)=C([C@@H](C)CCCO)[C@@H](OC(=O)C(C)C)[C@H]12`, the Potency entry in assay [1], in assay [5], in assay [6], in assay [7], in [9] and in [10] was “inactive” in each case. For the same compound, the Potency result in assay [11], in assay [12], in [13] and in [14] was “inactive” throughout. In addition, the outcome in [2] was inactive. Further, the figures for the Potency in assay [3], in [4] and in assay [8] were 14.2 µM (active), 14.2 µM (active) and 14.7 µM (active), respectively.
In the case of `CC[C@H]1OC(=O)[C@H](C)[C@@H](O[C@H]2C[C@@](C)(OC)[C@@H](O)[C@H](C)O2)[C@H](C)[C@@H](O[C@@H]2O[C@H](C)C[C@H](N(C)C)[C@H]2O)[C@](C)(O)C[C@@H](C)/C(=N/OCOCCOC)[C@H](C)[C@@H](O)[C@]1(C)O`, the Potency result in assay [1], in [3], in assay [4], in [6], in assay [7] and in assay [8] was “inactive” in each case. The Potency entry in assay [15], in assay [10], in assay [16], in [11], in assay [12] and in assay [17] was “inactive” in each case. For the same compound, the Potency result in assay [13], in assay [14], in assay [18], in assay [19] and in [20] was “inactive” throughout. In [2], the result was inactive.
Regarding `COc1c(N2CC3CCCNC3C2)c(F)cc2c(=O)c(C(=O)O)cn(C3CC3)c12` (stereo unspecified), the Potency result in [1], in [3], in assay [4], in assay [7], in assay [8] and in assay [9] was “inactive” each time. In addition, the Potency entry in [10], in assay [16], in assay [11], in assay [12], in assay [17] and in assay [13] was “inactive” each time. The Potency result in [14], in assay [18], in assay [19] and in [20] was “inactive” in each case. Also, the outcome in [2] was inactive.
Turning to `CC(CCC1(O)OC2CC3C4CC=C5CC(O[C@@H]6O[C@H](CO)[C@@H](O[C@@H]7O[C@H](CO)[C@@H](O)[C@H](O)[C@H]7O)[C@H](O)[C@H]6O[C@@H]6O[C@@H](C)[C@H](O)[C@@H](O)[C@H]6O)CCC5(C)C4CCC3(C)C2C1C)CO[C@@H]1O[C@H](CO)[C@@H](O)[C@H](O)[C@H]1O` (stereo partly specified), the Potency result in [1], in assay [5] and in [6] was “inactive” throughout. In assay [2], the result was inactive. For the same compound, in assay [7], the activity change, negative = inhibition was 1.02% [at 11.6 µM]. Further, in assay [8], the activity change, negative = thiol reactive is 204% [at 11.5 µM]. Also, the activity, negative = inhibition in [9] is 4.58% [at 11.6 µM]. Also, the redox activity (% of DA3003) in assay [15] is 5.01% [at 11.5 µM]. Further, the activity change, negative = cytotoxicity in [10] was 1.45% [at 11.6 µM]; in assay [16] it was 1.26% [at 11.6 µM]; in assay [11], 5.5% [at 11.6 µM]; in assay [12], -13.3% [at 11.6 µM]; in assay [17] it was 1.54% [at 11.6 µM]; in assay [13], -6.68% [at 11.6 µM]. Moreover, the activity change, negative = cytotoxicity in [14] was -1.03% [at 11.6 µM]; in assay [18] it was 4.42% [at 11.6 µM]; in assay [19] it was -1.21% [at 11.6 µM]; in assay [20] it was 7.99% [at 11.6 µM].
With `Cc1ccn(-c2cc(Cl)ccc2[C@@H](Oc2cc(-c3ccc(C[C@H](N)C(=O)O)cc3)nc(N)n2)C(F)(F)F)n1`, in assay [1], the Potency is 22.4 µM (active). In addition, the result in [2] was inactive. For the same compound, the Potency result in assay [5], in assay [7], in [8], in assay [15], in [10] and in [16] was “inactive” in each case. In addition, the Potency result in assay [11], in assay [12], in [17], in [13], in [14] and in assay [18] was “inactive” each time. Moreover, the Potency result in assay [19] and in assay [20] was “inactive” each time.
As to `CC(C)n1cnc2c(Nc3cccc(Cl)c3)nc(NCCO)nc21`, the Potency result in [1], in [5], in assay [6], in [7], in assay [8] and in assay [9] was “inactive” in each case. Further, the Potency entry in assay [10], in [16], in [11], in assay [12], in [17] and in [13] was “inactive” in each case. Besides, the Potency result in assay [14], in assay [18] and in assay [20] was “inactive” in each case. In addition, the outcome in assay [2] was inactive. In addition, the Potency is 11.5 µM (active) in assay [3] and 8.17 µM (active) in assay [4].
